Drawing on PubChem BioAssay AID488969 (Vanderbilt High Throughput Screening Facility, 2010), this text covers z-score for 55 compounds.

Over roughly 110,000 compounds, “z-score” has its median near -0.1; the highest 2% begin near 2. For the sample, the highest values were picked, then their nearest neighbours and some compounds at random. Calls of active or inactive are those of the source.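 Rule for the calls: active = z-score in the third read window above 3 or below -3; inactive = the rest.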

Chain of Metabotropic glutamate receptor 8 (Rattus norvegicus) (P70579 whole entry, looked up): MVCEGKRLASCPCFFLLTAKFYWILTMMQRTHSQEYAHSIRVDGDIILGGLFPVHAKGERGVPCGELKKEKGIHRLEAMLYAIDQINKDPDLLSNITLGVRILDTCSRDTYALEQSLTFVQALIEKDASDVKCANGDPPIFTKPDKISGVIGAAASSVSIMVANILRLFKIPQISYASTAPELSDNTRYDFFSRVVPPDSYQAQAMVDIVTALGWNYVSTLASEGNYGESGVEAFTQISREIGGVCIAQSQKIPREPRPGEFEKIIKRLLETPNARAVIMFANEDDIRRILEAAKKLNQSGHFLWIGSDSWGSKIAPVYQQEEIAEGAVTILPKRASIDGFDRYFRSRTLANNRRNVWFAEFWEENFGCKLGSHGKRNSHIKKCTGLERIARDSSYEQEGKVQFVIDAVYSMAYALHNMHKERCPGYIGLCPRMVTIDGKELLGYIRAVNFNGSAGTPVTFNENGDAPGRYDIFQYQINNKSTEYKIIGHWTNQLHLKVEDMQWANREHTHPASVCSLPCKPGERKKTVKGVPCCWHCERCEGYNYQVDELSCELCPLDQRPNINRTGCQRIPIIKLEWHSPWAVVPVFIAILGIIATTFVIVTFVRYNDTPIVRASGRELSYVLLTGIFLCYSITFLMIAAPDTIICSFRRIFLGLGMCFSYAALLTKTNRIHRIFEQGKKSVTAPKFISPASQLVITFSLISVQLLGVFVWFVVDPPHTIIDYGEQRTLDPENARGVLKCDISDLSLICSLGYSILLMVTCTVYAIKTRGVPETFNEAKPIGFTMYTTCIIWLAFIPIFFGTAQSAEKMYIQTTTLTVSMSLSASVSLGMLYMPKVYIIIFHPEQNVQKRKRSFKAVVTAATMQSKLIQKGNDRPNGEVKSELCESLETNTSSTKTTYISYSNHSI

This assay concerns the target Metabotropic glutamate receptor 8 (Rattus norvegicus) (UniProt P70579). Put plainly: rat mGluR8 modulators via GIRK flux, primary screen, cell-based, thallium flux, HTS (AID 488969). Particulars: HEK293 rat mGluR8, GIRK (G protein-gated inwardly rectifying potassium channel) thallium flux, FluoZin2; at 10 µM; stronger effect = higher value; submaximal glutamate (EC20) added with thallium.
With `C=CCNC(=O)CSc1cc([N+](=O)[O-])cc(S(=O)(=O)Cc2ccccc2)c1`, the z-score came to 0.665.

`CN(C)C(=S)Nn1c(-c2ccccc2)nc2ccccc2c1=O` showed a z-score of -0.411.

In turn, `O=C(CSc1cn(Cc2ccccc2)c2ccccc12)Nc1nccs1` gave a z-score of -0.121.

On to `CCN1CCN(Cc2cccc(Oc3ccccc3)c2)CC1`, for which the z-score was 0.156.

Regarding `CCOc1ccc(-c2nc(-c3ccc(OC)c(OC)c3)no2)cc1OCC`, the z-score was 4.75 (active).

Turning to `O=C(Nc1nnc(-c2ccccc2Cl)o1)c1ccc(S(=O)(=O)N2CCCCCC2)cc1`, the z-score was 13.1 (active).

Consider `Cn1c2ccccc2c2cc(C(=O)NNS(=O)(=O)c3ccc(F)cc3)sc21`, for which the z-score is 5.09 (active).

On to `O=C(Nc1ccc([N+](=O)[O-])cn1)c1cc(-c2cccc(Br)c2)nc2ccccc12`, for which the z-score is 0.61.

Compound `COC(=O)CSC1=NS(=O)(=O)c2ccccc21` registered a z-score of -2.06.

With `COc1ccc(NC2=Nc3cccc4cccc2c34)cc1OC`, the z-score is 4.9 (active).

For the compound `CCCCOC(=O)Nc1ccc(C(=O)OCCC)cc1`, the z-score is 3.09 (active).

In turn, `CCc1ccc(S(=O)(=O)NCc2cn3c(C)csc3n2)s1` registered a z-score of 0.337.

Take `O=C(COc1ccc(Cl)cc1Cl)NNC(=S)Nc1ccc(F)cc1`: the z-score was 7.82 (active).

`O=C(Nc1ccncc1)c1cccc(F)c1` showed a z-score of 0.415.

On to `CCCSc1nn2c(=O)c3ccccc3nc2s1`, for which the z-score was determined as -0.252.

Compound `Cc1cc(C)n(-c2nc3ccccc3nc2Nc2ccc(CC(=O)O)cc2)n1` gave a z-score of 1.13.

`CNC(=S)N(Cc1ccc2c(c1)OCO2)C1CC(=O)N(c2ccc(F)cc2)C1=O` (stereo not given) came in with a z-score of 0.0865.

Take `C=CCc1c(C)nc(C)nc1N/N=C/c1ccc(F)cc1`: the z-score was -0.164.

As to `Clc1ccc(-n2ncc3c(NCc4ccc5c(c4)OCO5)ncnc32)cc1`, the z-score was -0.426.

Consider `COc1cc(CNC2CCCC2)cc(Cl)c1OCc1ccccc1F`, for which the z-score amounted to 2.5.

On to `O=c1[nH]c2ccccc2n1C1CCCCC1`, for which the z-score is -1.04.

`Cn1c(O)c(N=NC(=O)CNC(=O)c2ccco2)c2ccccc21` had a z-score of -0.2.

With `O=C(COC(=O)c1cc(-c2cccs2)nn1-c1ccccc1)Nc1ccc(Cl)c([N+](=O)[O-])c1`, the z-score turned out to be 0.0111.

Compound `Cc1ccc(/C=N/n2c(C3CCCCC3)n[nH]c2=S)s1` came in with a z-score of 0.644.

`CCc1ccc(-c2nc(NC(=S)NC(=O)c3cccs3)sc2C)cc1` returned a z-score of 0.595.

On to `CCCCn1c(S(=O)(=O)O)nc2ccccc21`, for which the z-score was -0.0451.

The compound `COc1ccc(OC)c(NC(=O)C2CCCCC2)c1` had a z-score of -0.385.

Take `CCCCn1c(Nc2ccccc2)nc2ccccc21`: the z-score stood at 0.15.

`N#Cc1ccc(-n2c(-c3ccccc3)nnc2-c2ccccc2)cc1C#N` returned a z-score of 0.19.

For `CCc1nnc(NS(=O)(=O)c2ccc(NC(=S)NC(=O)c3ccccc3)cc2)s1`, the z-score was 5.21 (active).

On to `CCOC(=O)C1=C(C)NC(=O)NC1c1ccc(C)o1` (stereo not given), for which the z-score stood at 0.0551.

`CCCCSc1nc(O)c(Cc2ccccc2)c(=O)[nH]1`: the z-score was 0.379.

`Cc1cc(C)n2nc(C(=O)NCc3ccccc3)cc2n1` showed a z-score of 0.128.

In the case of `COc1ccc(C)cc1S(=O)(=O)Nc1cccc(Cl)c1Cl`, the z-score was 3.68 (active).

As for `CCN(CC)CCn1c(=S)[nH]c2ncccc2c1=O`, the z-score was 0.0629.

For the compound `CCc1ccc(-c2cc(C(=O)NN3CCOCC3)c3ccccc3n2)cc1`, the z-score was -0.195.

Turning to `COc1ccc(S(=O)(=O)Cc2ccc(C(=O)NCc3cccnc3)o2)cc1`, the z-score came out at -0.0868.

Compound `CCOC(=O)N1CCN(C(=O)C2CC(c3cc(OC)ccc3OC)=NO2)CC1` (stereo not given) displayed a z-score of -0.594.

Compound `COc1ccc(Cn2nnnc2C(c2ccc(C)cc2)N2CCN(C3CCCC3)CC2)cc1` (stereo not given) registered a z-score of 0.353.

As to `Cc1cc(C)c(S(C)(=O)=O)c(Oc2ccccc2C)n1`, the z-score came out at -0.0363.

In turn, `NNC(=O)C=C1CCN(c2ncc(C(F)(F)F)cc2Cl)CC1` came in with a z-score of 0.00385.

Turning to `O=C(CSc1nc2ccccc2[nH]1)Nc1ccc2c(c1)CCC2`, the z-score was -0.809.

Compound `CCc1ccc(OCC(=O)NC(NC(=S)Nc2ccccc2OC)C(Cl)(Cl)Cl)cc1` (stereo not given) displayed a z-score of -0.163.

For the compound `Cc1nc(SC2CCOC2=O)c2c(C)c(C)sc2n1` (stereo not given), the z-score is 4.12 (active).

Take `Cc1cc(C)c(S(=O)(=O)c2ccccc2C)c(Cl)n1`: the z-score amounted to -0.119.

In turn, `CCN1C(=O)c2cccc3cccc1c23` had a z-score of -0.389.

`COc1ccc(S(=O)(=O)N(CC(=O)N2CCN(c3ccccc3)CC2)c2ccccc2)cc1` gave a z-score of 2.25.

In the case of `CC12CC3(C)CC(C)(C1)CC(C(=O)NC(=S)N1CCOCC1)(C2)C3`, the z-score is 8.61 (active).

Consider `CCN(CC)c1ccc2cc(C=O)c(=O)oc2c1`, for which the z-score is 17.6 (active).

For the compound `COc1ccc(C(=O)Nc2nc3ccc4nc(C)sc4c3s2)cc1`, the z-score amounted to -0.0988.

`CN=C1c2cc3c(Br)c(OC)ccc3n2CCN1C`: the z-score is 0.218.

`O=C(Nc1cc(Cl)ccc1N1CCCCC1)c1cccs1`: the z-score is -0.311.

Regarding `CC(=O)c1c(C)[nH]c(C(=O)COC(=O)CNS(=O)(=O)c2ccccc2)c1C`, the z-score is -0.187.

`CCN(CC)CCn1c(=S)[nH]c2ccccc2c1=O` yielded a z-score of -2.46.

Turning to `C=C(C)C1CC=C(C)/C(=N\NC(=O)CCc2ccccc2)C1` (stereo not given), the z-score is -0.339.
